The source of these data is PubChem BioAssay (Tox21).

Records with an inconclusive call do not appear. A number with no mark means an inactive call. The source made the active and inactive calls. Unless noted, the call rests on the fitted dose curve; in most records, active means well fitted curve in the direction sought with a large enough effect in the repeat runs; inconclusive means weak or mixed curves; inactive means no such curve, though single readings can be large; an effect the other way counts as inactive or inconclusive.

The nature of test [1]: qHTS assay to identify small molecule antagonists of the vitamin D receptor (VDR) signaling pathway - cell viability counter screen (AID 743225). Further: on the % scale 0 is the no-effect control and ±100 the full control effect; nearly all actives have a fitted effect of over 50% in size. The method, boiled down: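 VDR-bla HEK 293T cells, 4 h pre-incubation at 37C, then compound plus 1-alpha,25-dihydroxyvitamin D3 (3 nM final) for 16 h. After the beta-lactamase FRET read, CellTiter-Glo was added to the same wells; luminescence after 30 min at room temperature.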
Background: qHTS replaces the single test concentration by a dilution series.

Test [2] is described as follows: qHTS assay to identify small molecule agonists of the NFkB signaling pathway - cell viability counter screen (AID 1159515; calls by dose curve; further: series mostly up to about 61 µM; on the % scale 0 is the no-effect control and ±100 the full control effect; nearly all actives have a fitted effect of over 55% in size). The method, boiled down:
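Plate 2,000 NFkB-bla ME-180 cells/well; incubate overnight. Add compounds, 5 hr at 37 C. Add FRET substrate, 1.5 hr RT. Add CellTiter-Glo, 30 min RT; read luminescence.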

A short description of test [3]: qHTS assay to identify small molecule agonists of the endoplasmic reticulum stress response signaling pathway (AID 1159516; active means well fitted activation curve with a large enough effect in the signal ratio in the repeat runs, not every such curve was filed as active; the % refers to the signal ratio; further: on the % scale 0 is the no-effect control and ±100 the full control effect). The method, boiled down: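 Beta-lactamase expression from the ER stress response element in HeLa reporter cells is quantified with the LiveBLAzer B/G FRET substrate, read at 405 nm excitation after 2 hr at room temperature, following 5 hr compound treatment at 37 C.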

The nature of test [4]: qHTS assay to identify small molecule antagonists of the retinoid-related orphan receptor gamma (ROR-gamma) signaling pathway - cell viability counter screen (AID 1159520). Further: on the % scale 0 is the no-effect control and ±100 the full control effect; nearly all actives have a fitted effect of over 50% in size. The method, boiled down:
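Tet-on ROR gamma CHO cells (1,000/well) were plated 4 hr, given compounds in DMSO for 2 hr at 37 C, then induced with 1 uM final doxycycline for 16 hr. Viability was read as ATP by CellTiter-Glo luminescence after 30 min.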

The target of test [5] is Nuclear receptor ROR-gamma (Homo sapiens) (UniProt P51449). In words: qHTS assay to identify small molecule antagonists of the retinoid-related orphan receptor gamma (ROR-gamma) signaling pathway (AID 1159521;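 further: CHO cells with doxycycline inducible ROR-gamma driving an RORE luciferase reporter; top concentration of the series differs between compounds; on the % scale 0 is the no-effect control and ±100 the full control effect; nearly all actives have a fitted effect of over 50% in size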). The method, boiled down:
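Tet-on RORγ CHO cells carrying a ROR response element–luciferase reporter were pretreated with compounds for 2 h, then induced with 1 uM (final) doxycycline hyclate for 16 h at 37 C. Antagonism was read as decreased ONE-Glo luminescence.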

A short description of test [6]: qHTS assay to identify small molecule agonists of the AP-1 signaling pathway - cell viability counter screen (AID 1159525; calls by dose curve; further: nearly all actives have a fitted effect of over 55% in size). In short, it runs like this: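 Each titration point was normalised to DMSO and tetra n-octyl ammonium bromide controls. The read was Cell Titer Glo luminescence after 30 min at RT, following 5 h compound exposure of ME-180 AP-1-bla cells at 37 °C.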

Test [7] can be described thus: qHTS assay to identify small molecule agonists of the AP-1 signaling pathway (AID 1159526; calls by dose curve; further: on the % scale 0 is the no-effect control and ±100 the full control effect).
The target in test [8] is Retinoic acid receptor RXR-alpha (Homo sapiens) (UniProt P19793). In words: qHTS assay to identify small molecule agonists of the RXR signaling pathway (AID 1159527; calls by dose curve; further: on the % scale 0 is the no-effect control and ±100 the full control effect; nearly all actives have a fitted effect of over 35% in size). In short, it runs like this: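 GeneBLAzer RXR-alpha-UAS-bla HEK 293T cells in medium with 2% charcoal-stripped FBS, pre-incubated 5 hr at 37 C, then exposed to compounds 16 hr. Beta-lactamase reporter read by FRET substrate, 2 hr room temperature, 460/530 nm emission.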
Sequence of Retinoic acid receptor RXR-alpha (Homo sapiens) (P19793 whole entry, looked up): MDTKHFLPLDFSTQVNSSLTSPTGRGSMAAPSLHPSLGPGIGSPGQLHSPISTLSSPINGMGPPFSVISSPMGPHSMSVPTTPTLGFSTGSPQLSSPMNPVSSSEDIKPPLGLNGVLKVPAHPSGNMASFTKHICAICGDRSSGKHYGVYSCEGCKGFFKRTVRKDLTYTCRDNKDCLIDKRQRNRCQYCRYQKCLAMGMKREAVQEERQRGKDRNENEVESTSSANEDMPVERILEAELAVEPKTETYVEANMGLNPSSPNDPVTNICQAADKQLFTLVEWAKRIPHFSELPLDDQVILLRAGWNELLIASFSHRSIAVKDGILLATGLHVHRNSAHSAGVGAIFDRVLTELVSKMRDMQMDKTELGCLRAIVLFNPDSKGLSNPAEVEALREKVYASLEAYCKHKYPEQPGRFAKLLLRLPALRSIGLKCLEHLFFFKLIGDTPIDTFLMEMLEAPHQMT

The nature of test [9]: qHTS assay to identify small molecule agonists of the RXR signaling pathway - cell viability counter screen (AID 1159529). Further: series mostly up to about 77 µM; on the % scale 0 is the no-effect control and ±100 the full control effect; nearly all actives have a fitted effect of over 50% in size. The method, boiled down: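 RXR-alpha-UAS-bla HEK 293T cells in medium with 2% charcoal-stripped FBS were preincubated 5 hr, then exposed to compounds for 16 hr at 37 C. Viability was read as CellTiter-Glo luminescence after 30 min at room temperature.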

Test [10] can be described thus: qHTS assay to identify small molecule antagonists of the retinoid acid receptor (RAR) signaling pathway - cell viability counter screen (AID 1159551). Further: on the % scale 0 is the no-effect control and ±100 the full control effect; nearly all actives have a fitted effect of over 35% in size. In short, it runs like this: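 Viability of C3RL4 cells is quantified from ATP by luminescence after 6 h treatment at 37 C with compounds and 1 uM retinol.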
Test [11] can be described thus: qHTS assay to identify small molecule antagonists of the retinoic acid receptor (RAR) signaling pathway (AID 1159552). The method, boiled down:
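RARE-luc C3RL4 cells; cpds + 1 uM (final) retinol, 6 hr, 37 C/5% CO2; luciferase reagent, 30 min RT, luminescence readout. Inhibitors of retinol-driven signal scored.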

Test [12] is described as follows: qHTS assay to identify small molecule agonists of the retinoic acid receptor (RAR) signaling pathway (AID 1159553). Further: potency means the concentration at half of the fitted maximal effect. On activation: on the % scale 0 is the no-effect control and ±100 the full control effect. The method, boiled down: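 Compounds dissolved in DMSO were pinned onto C3RL4 cells seeded the previous day, and plates were held 6 hr at 37 C. RARE-driven luciferase output was then read by luminescence.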
Test [13] can be described thus: qHTS assay to identify small molecule antagonists of the estrogen related receptor (ERR) signaling pathway from Tox21 library - cell viability counter screen (AID 1224834). Further: on the % scale 0 is the no-effect control and ±100 the full control effect; nearly all actives have a fitted effect of over 30% in size. The method, boiled down: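 In this quantitative HTS format, ERR cells receive compounds in DMSO and are incubated for 17.5 h at 37 C. Live-cell protease activity is then detected with CellTiter-Fluor.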

Test [14] concerns the target Luciferin 4-monooxygenase (Photinus pyralis) (UniProt P08659). In words: qHTS assay to identify small molecule inhibitors of firefly luciferase (AID 1224835). Further: nearly all actives have a fitted effect of over 25% in size. Further: potency means the concentration at half of the fitted maximal effect. On activity change, negative = inhibition: series mostly up to about 120 µM; on the % scale 0 is the no-effect control and ±100 the full control effect. In short, it runs like this:
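Quantitative HTS format; KM concentrations of both substrates. Purified P. pyralis FLuc activity quantified from luminescence images.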

The nature of test [15]: qHTS assay to identify small molecule agonists of the constitutive androstane receptor (CAR) signaling pathway - cell viability counter screen (AID 1224836). Further: series mostly up to about 92 µM; on the % scale 0 is the no-effect control and ±100 the full control effect; nearly all actives have a fitted effect of over 45% in size. The method, boiled down: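 HepG2 cells stably carrying hCAR and a CYP2B6-2.2kb reporter were plated 4 h, then given compounds at 15 concentrations plus PK11195 (final 0.75 uM). After 23 h at 37 C, viability was read by CellTiter-Fluor fluorescence.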

Test [16] is described as follows: qHTS assay to identify small molecule antagonists of the constitutive androstane receptor (CAR) signaling pathway - cell viability counter screen (AID 1224837). Further: series mostly up to about 92 µM; on the % scale 0 is the no-effect control and ±100 the full control effect; nearly all actives have a fitted effect of over 45% in size. In short, it runs like this:
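In quantitative HTS format, compounds at 15 concentrations were applied to HepG2 cells double-transfected with hCAR and CYP2B6-2.2kb under 50 nM CITCO stimulation; live-cell protease activity was read after 23 hr via CellTiter-Fluor.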

Test [17] concerns the target Nuclear receptor subfamily 1 group I member 3 (Homo sapiens) (UniProt Q14994). Description: qHTS assay to identify small molecule agonists of the constitutive androstane receptor (CAR) signaling pathway (AID 1224839). Further: nearly all actives have a fitted effect of over 15% in size. Further: potency means the concentration at half of the fitted maximal effect. The method, boiled down: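 HepG2 cells stably expressing hCAR and a CYP2B6-2.2kb luciferase reporter were treated with compounds at 15 concentrations plus 0.75 uM PK11195 (final) for 24 h at 37 C; luminescence was read after ONE-Glo addition.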

Test [18] can be described thus: qHTS assay to identify small molecule antagonists of the estrogen related receptor signaling pathway with the pleiotropic PPARgamma coactivator (PGC) from Tox21 10K library - cell viability counter screen (AID 1224840; active means well fitted cell-killing curve with a large enough effect in the repeat runs, not every such curve was filed as active; further: on the % scale 0 is the no-effect control and ±100 the full control effect; nearly all actives have a fitted effect of over 40% in size). In short, it runs like this: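 Viability counter screen, PGC/ERR cells: 17.5 h compound exposure at 37 C, CellTiter-Fluor fluorescence endpoint.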

Test [19] has as its target Nuclear receptor subfamily 1 group I member 3 (Homo sapiens) (UniProt Q14994). In words: qHTS assay to identify small molecule antagonists of the constitutive androstane receptor (CAR) signaling pathway (AID 1224838). Further: on the % scale 0 is the no-effect control and ±100 the full control effect; nearly all actives have a fitted effect of over 40% in size. In short, it runs like this: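 CITCO-stimulated (50 nM final) HepG2 cells stably transfected with hCAR and CYP2B6-2.2kb luciferase were exposed to compounds at 15 concentrations for 24 h at 37 C/5% CO2. A luciferase reagent was added and luminescence recorded after 30 min.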

A short description of test [20]: qHTS assay to identify small molecule agonists of the endoplasmic reticulum stress response signaling pathway - cell viability counter screen (AID 1159517; calls by dose curve). In short, it runs like this:
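Cytotoxicity of test compounds toward ESRE-bla HeLa cells was assessed after 5 hr exposure. The luminescent CellTiter-Glo signal was measured 30 min after reagent addition.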

Sequence of Nuclear receptor subfamily 1 group I member 3 (Homo sapiens) (Q14994 whole entry, looked up): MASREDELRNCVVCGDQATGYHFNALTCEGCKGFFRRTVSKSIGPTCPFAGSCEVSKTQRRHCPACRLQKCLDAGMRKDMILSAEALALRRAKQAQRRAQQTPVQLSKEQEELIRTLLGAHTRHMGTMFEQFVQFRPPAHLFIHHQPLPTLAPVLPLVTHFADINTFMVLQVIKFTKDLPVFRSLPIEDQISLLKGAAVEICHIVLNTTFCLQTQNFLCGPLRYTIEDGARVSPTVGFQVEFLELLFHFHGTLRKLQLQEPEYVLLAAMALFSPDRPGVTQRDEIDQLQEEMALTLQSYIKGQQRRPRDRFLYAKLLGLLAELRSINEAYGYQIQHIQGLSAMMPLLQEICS
Sequence of Luciferin 4-monooxygenase (Photinus pyralis) (P08659 whole entry, looked up): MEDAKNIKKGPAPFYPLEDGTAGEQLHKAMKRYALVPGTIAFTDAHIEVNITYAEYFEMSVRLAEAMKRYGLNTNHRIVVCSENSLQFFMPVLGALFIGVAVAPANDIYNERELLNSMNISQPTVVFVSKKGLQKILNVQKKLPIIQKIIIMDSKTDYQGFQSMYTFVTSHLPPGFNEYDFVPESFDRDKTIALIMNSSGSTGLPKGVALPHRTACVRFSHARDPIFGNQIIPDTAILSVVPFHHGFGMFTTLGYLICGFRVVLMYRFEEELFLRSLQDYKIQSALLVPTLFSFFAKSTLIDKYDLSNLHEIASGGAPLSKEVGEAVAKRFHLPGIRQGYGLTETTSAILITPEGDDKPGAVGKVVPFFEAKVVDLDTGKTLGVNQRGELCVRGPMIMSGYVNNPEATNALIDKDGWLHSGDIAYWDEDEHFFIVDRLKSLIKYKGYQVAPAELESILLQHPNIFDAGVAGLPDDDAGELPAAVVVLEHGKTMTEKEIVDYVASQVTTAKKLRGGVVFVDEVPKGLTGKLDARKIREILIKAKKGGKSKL

Regarding `C[C@@H]1CC[C@@]2(OC1)O[C@H]1C[C@H]3[C@@H]4CC[C@H]5C[C@@H](O)CC[C@]5(C)[C@H]4CC(=O)[C@]3(C)[C@H]1[C@@H]2C`, the viability change, negative = cytotoxic was -3.49% [at 6.95 µM] in test [1]; 2.16% [at 6.97 µM] in [6]; 0.595% [at 8.39 µM] in [13]; 0.858% [at 8.39 µM] in test [15]; -2.49% [at 8.39 µM] in test [18]. For the same compound, the activity, negative = cytotoxic in test [2] was 6.74% [at 6.95 µM]. Further, the activation in test [3] was 3.05% [at 6.95 µM]; in [7], -4.54% [at 6.97 µM]; in test [8] it was 2.2% [at 6.98 µM]; in test [12] it was 0.12% [at 8.36 µM]; in test [17], 0.221% [at 8.39 µM]. Further, the activity, negative = cytotoxicity in test [4] was 4% [at 8.39 µM]. Moreover, the activity change, negative = inhibition in [5] was 0.0168% [at 8.39 µM]; in [14] it was 8.12% [at 10.5 µM]. In addition, the activity change, negative = cytotoxicity in test [9] was -0.0245% [at 6.97 µM]; in test [10], -1.39% [at 8.39 µM]; in test [16] it was 4.92% [at 8.39 µM]. Also, the activity, negative = inhibition in test [11] is -0.792% [at 8.39 µM].

With `CCCCNCC`, the compound was called inactive in test [1], in [2], in [4], in [5], in test [6] and in [10]. The call in [13], in test [15], in test [16], in test [19] and in test [18] was inactive. Moreover, the Potency result in [3], in test [7], in test [8], in test [9], in test [12] and in test [14] was “inactive” throughout. For the same compound, in test [17], the Potency result is “inactive”.

Turning to `CCCCCCCCCCCCCCCC(=O)OC`, the compound was classed as inactive in [1] and in test [2]. For the same compound, the Potency entry in test [3] and in [12] was “inactive” in each case. In addition, the activity, negative = cytotoxicity in [4] is 1.29% [at 19 µM]. Besides, the results for the activity change, negative = inhibition in test [5] and in test [14] were 7.03% [at 19 µM] and 0.26% [at 23.6 µM], respectively. Further, the viability change, negative = cytotoxic in test [6] is -12.9% [at 15.8 µM]; in test [13], 2.97% [at 19 µM]; in [15], -0.61% [at 19 µM]; in test [18], 5.32% [at 19 µM]. The figures for the activation in test [7], in test [8] and in test [17] were 17.1% [at 15.8 µM], -1.09% [at 15.8 µM] and -1.6% [at 19 µM], respectively. For the same compound, the figures for the activity change, negative = cytotoxicity in test [9], in test [10] and in [16] were -3.67% [at 15.8 µM], 3.42% [at 19 µM] and -4.04% [at 19 µM], respectively. The activity, negative = inhibition in test [11] was -7.57% [at 19 µM]; in test [19] it was -5.63% [at 19 µM].

For the compound `CCOC(=O)c1ccc(N(C)C)cc1`, the compound was called inactive in [1], in test [2], in test [4], in test [5], in test [6] and in test [10]. In addition, the result in test [11], in test [15], in test [16], in test [19] and in test [18] was inactive. In addition, the Potency result in test [3], in [7], in test [8] and in test [9] was “inactive” each time. Also, the Potency in [12] was 15.4 µM (active); in [14], 35.6 µM (active); in test [17], 30.6 µM (active).

`CCCCOCCCC`: the result in [1], in [2], in [20], in [4], in test [5] and in test [6] was inactive. For the same compound, the compound was called inactive in test [10], in test [11], in test [13], in [15], in test [16] and in test [18]. Further, the Potency entry in test [3], in test [7], in test [9], in test [12], in [14] and in test [17] was “inactive” each time.

As for `CC(=O)OC1CCC(C(C)(C)C)CC1` (stereo not drawn), the result in [1], in test [2], in [4], in [5], in [6] and in [10] was inactive. For the same compound, the call in test [11], in [13], in [15], in test [16], in test [19] and in test [18] was inactive. Also, the Potency entry in test [3], in [7], in [8], in [9], in test [12] and in test [14] was “inactive” throughout. For the same compound, the Potency result in test [17] is “inactive”.

`COc1cc2nc(N3CCN(C(=O)C4CCCO4)CC3)nc(N)c2cc1OC` (stereo not drawn): the Potency result in test [3], in [7], in [8], in test [9], in [12] and in [17] was “inactive” each time. Also, the outcome in [20], in test [4], in test [5], in test [6], in test [10] and in [11] was inactive. Besides, the compound was called inactive in test [13], in [15], in test [16], in test [19] and in test [18]. The Potency in test [14] is 17.4 µM (active).
